PubChem BioAssay (Tox21)
Results filed as inconclusive are left out. Where a call stands in place of a potency, no number is given. Activity calls are given as the source filed them. Calls follow the shape of the full dose curve.

target: Acetylcholinesterase (Homo sapiens) (UniProt P22303); assay: Acetylcholinesterase (AChE) small molecule antagonists: colormetric cell-based qHTS assay (AID 1347395); conditions: SH-SY5Y cells AChE activity, colorimetric (Ellman); series mostly up to 115 µM; also: nearly all actives have a fitted effect of over 30% in size
Sequence (P22303 whole entry, looked up): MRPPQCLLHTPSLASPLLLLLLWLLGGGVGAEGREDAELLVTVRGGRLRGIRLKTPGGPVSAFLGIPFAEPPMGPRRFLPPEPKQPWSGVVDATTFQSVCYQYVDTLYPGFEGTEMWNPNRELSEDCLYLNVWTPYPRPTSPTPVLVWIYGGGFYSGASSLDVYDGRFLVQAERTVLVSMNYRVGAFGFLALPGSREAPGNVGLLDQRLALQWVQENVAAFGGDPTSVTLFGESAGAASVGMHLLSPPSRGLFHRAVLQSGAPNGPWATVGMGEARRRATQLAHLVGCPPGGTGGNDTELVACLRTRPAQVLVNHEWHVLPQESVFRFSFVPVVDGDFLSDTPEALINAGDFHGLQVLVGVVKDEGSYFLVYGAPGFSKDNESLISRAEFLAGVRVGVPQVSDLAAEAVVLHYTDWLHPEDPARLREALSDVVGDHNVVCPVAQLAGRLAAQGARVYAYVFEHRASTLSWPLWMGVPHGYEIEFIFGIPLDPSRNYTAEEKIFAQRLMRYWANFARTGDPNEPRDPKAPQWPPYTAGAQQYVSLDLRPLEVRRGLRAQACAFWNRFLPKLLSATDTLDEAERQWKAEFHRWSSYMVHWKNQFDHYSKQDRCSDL
In short: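 Endogenous AChE of human neuroblastoma SH-SY5Y cells was measured with an Ellman-type DTNB/acetylthiocholine mix. Compound pretreatment lasted 30 min at 37 C; substrate reaction ran 90 min at 37 C.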

Row | Compound | Potency | activity, negative = inhibition | outcome
1 | O=c1[nH]c2ccccc2c(=O)n1CCCl | inactive |  | 
2 | CCC(C)(C)CC | inactive |  | 
3 | C=C(C)C(=O)OCC(C)O (configuration not stated) | inactive |  | 
4 | Nc1ccc(C(=O)Oc2ccccc2)c(O)c1 | inactive |  | 
5 | CC(C)CCCCCCOC(=O)C1CCCCC1C(=O)OCCCCCCC(C)C (configuration not stated) | inactive |  | 
6 | Cc1ccc2c(ccc3ccccc32)c1 | inactive |  | 
7 | FB(F)F | inactive |  | 
8 | O=C=NCc1cccc(CN=C=O)c1 |  | -0.545% [at 23.6 µM] (inactive) | 
9 | C#C[C@]1(O)CC[C@H]2[C@@H]3CCC4=CC(=O)CC[C@@H]4[C@H]3CC[C@@]21CC | inactive |  | 
10 | CCOC(=O)/C=C\C(=O)OCC | inactive |  | 
11 | NC(N)=NC(N)=NCCc1ccccc1 | inactive |  | 
12 | Cc1occc1S | inactive |  | 
13 | C=C(C)C(=O)OCCCCCCCCCCCCCCCCCC |  | 0.231% [at 23.6 µM] (inactive) | 
14 | C=CCNc1nc(NCC=C)nc(N2CCN(C(c3ccc(F)cc3)c3ccc(F)cc3)CC2)n1 |  |  | inactive
15 | C=CC(=O)N1CCOCC1 | inactive |  | 
16 | O=[N+]([O-])c1ccc(/C=N\O)o1 | inactive |  | 
17 | C1CCSC1 | inactive |  | 

target: Acetylcholinesterase (Homo sapiens) (UniProt P22303); assay: Acetylcholinesterase (AChE) small molecule antagonists: enzyme-based qHTS assay (AID 1347397); conditions: Potency: AChE enzyme activity inhibition; outcome: AChE enzyme activity inhibition; series mostly up to 115 µM; also: nearly all actives have a fitted effect of over 55% in size
In short: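 Recombinant human AChE (50 mU/mL) preincubated with compound 30 min at room temperature; acetylthiocholine plus DTNB then added, and thiocholine formation read colorimetrically after 10 min at room temperature. DMSO served as vehicle control.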

Row | Compound | Potency | activity change, negative = inhibition | outcome
18 | Oc1ccc(/C=C/c2cc(O)cc(O)c2)cc1 | inactive |  | 
19 | CC(C)C[C@H](NC(=O)[C@H](CCc1ccccc1)NC(=O)CN1CCOCC1)C(=O)N[C@@H](Cc1ccccc1)C(=O)N[C@@H](CC(C)C)C(=O)[C@@]1(C)CO1 | inactive |  | 
20 | CC(C)(C)OC(=O)c1cccc(N)c1 | inactive |  | 
21 | Nc1ncnc2c1ncn2[C@@H]1O[C@H](COP(=O)(O)O)[C@@H](O)[C@H]1O | inactive |  | 
22 | C/C=C/C(=O)C1=C(C)CCCC1(C)C | inactive |  | 
23 | CCNC(=O)/C=C/c1cccc(Br)c1 | inactive |  | 
24 | Cc1cc(C)cc(O)c1 | inactive |  | 
25 | O=C(O)CCCCCCCC(=O)O | inactive |  | 
26 | O=S(=O)(O)c1ccc(O)cc1 | inactive |  | 
27 | COc1ccc2[nH]cc(CCNC(C)=O)c2c1 | inactive |  | 
28 | COc1c(Cl)ccc(Cl)c1C(=O)O | inactive |  | 
29 | COc1cc(S(=O)(=O)Nc2ccccc2)c(OC)cc1N | inactive |  | 
30 | N[C@H](C(=O)O)c1ccc(O)cc1 |  | 0.185% [at 23.6 µM] (inactive) | 
31 | CCCCCCCCCCCCOCCO | inactive |  | 
32 | O=C(O)CNc1ccccc1 | inactive |  | 
33 | CC(C)Oc1ccccc1O | inactive |  | 
34 | NS(=O)(=O)c1ccc(Cl)c(S(N)(=O)=O)c1 | inactive |  | 
35 | COc1ccc(CCC(C)=O)cc1 | inactive |  | 
36 | CC(=O)c1ccc(O)cc1 | inactive |  | 
37 | CC(=O)N[C@H]1[C@H]([C@H](O)[C@H](O)CO)OC(C(=O)O)=C[C@@H]1N=C(N)N | inactive |  | 

Row | Compound | Potency | activity change, negative = inhibition | outcome
38 | CC(C)Cc1ccccc1 | inactive |  | 
39 | CC1(C)CCC[C@]2(C)[C@H]3CC(=O)O[C@]3(C)CC[C@@H]12 | inactive |  | 
40 | c1ccc2[nH]ccc2c1 | inactive |  | 
41 | O=c1[nH]c2ccccc2c(=O)n1CCCl | inactive |  | 
42 | CCC(C)(C)CC | inactive |  | 
43 | C=C(C)C(=O)OCC(C)O (configuration not stated) | inactive |  | 
44 | Nc1ccc(C(=O)Oc2ccccc2)c(O)c1 | inactive |  | 
45 | CC(C)CCCCCCOC(=O)C1CCCCC1C(=O)OCCCCCCC(C)C (configuration not stated) | inactive |  | 
46 | Cc1ccc2c(ccc3ccccc32)c1 | inactive |  | 
47 | FB(F)F | inactive |  | 
48 | O=C=NCc1cccc(CN=C=O)c1 |  | 0.393% [at 23.6 µM] (inactive) | 
49 | C#C[C@]1(O)CC[C@H]2[C@@H]3CCC4=CC(=O)CC[C@@H]4[C@H]3CC[C@@]21CC | inactive |  | 
50 | CCOC(=O)/C=C\C(=O)OCC | inactive |  | 
51 | NC(N)=NC(N)=NCCc1ccccc1 | inactive |  | 
52 | Cc1occc1S | inactive |  | 
53 | C=C(C)C(=O)OCCCCCCCCCCCCCCCCCC |  | 0.946% [at 23.6 µM] (inactive) | 
54 | C=CCNc1nc(NCC=C)nc(N2CCN(C(c3ccc(F)cc3)c3ccc(F)cc3)CC2)n1 |  |  | inactive
55 | C=CC(=O)N1CCOCC1 | inactive |  | 
56 | O=[N+]([O-])c1ccc(/C=N\O)o1 | inactive |  | 
57 | C1CCSC1 | inactive |  | 

target: Acetylcholinesterase (Homo sapiens) (UniProt P22303); assay: Acetylcholinesterase (AChE) small molecule antagonists: fluorescence cell-based qHTS assay (AID 1347398); conditions: SH-SY5Y cells; Potency: AChE activity; outcome: AChE activity; series mostly up to 115 µM; also: nearly all actives have a fitted effect of over 50% in size
In short: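 SH-SY5Y cells (2000/well), attached overnight, incubated with compound 30 min at 37 C. Acetylthiocholine plus Thiolite Green then added for 40 min at room temperature. Thiocholine fluorescence (Ex/Em 490/520 nm) reports cellular AChE activity.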

Row | Compound | Potency | activity change, negative = inhibition | outcome
58 | Oc1ccc(/C=C/c2cc(O)cc(O)c2)cc1 | inactive |  | 
59 | CC(C)C[C@H](NC(=O)[C@H](CCc1ccccc1)NC(=O)CN1CCOCC1)C(=O)N[C@@H](Cc1ccccc1)C(=O)N[C@@H](CC(C)C)C(=O)[C@@]1(C)CO1 | inactive |  | 
60 | CC(C)(C)OC(=O)c1cccc(N)c1 | inactive |  | 
61 | Nc1ncnc2c1ncn2[C@@H]1O[C@H](COP(=O)(O)O)[C@@H](O)[C@H]1O | inactive |  | 
62 | C/C=C/C(=O)C1=C(C)CCCC1(C)C | inactive |  | 
63 | CCNC(=O)/C=C/c1cccc(Br)c1 | inactive |  | 
64 | Cc1cc(C)cc(O)c1 | inactive |  | 
65 | O=C(O)CCCCCCCC(=O)O | inactive |  | 
66 | O=S(=O)(O)c1ccc(O)cc1 | inactive |  | 
67 | COc1ccc2[nH]cc(CCNC(C)=O)c2c1 | inactive |  | 
68 | COc1c(Cl)ccc(Cl)c1C(=O)O | inactive |  | 
69 | COc1cc(S(=O)(=O)Nc2ccccc2)c(OC)cc1N | inactive |  | 
70 | N[C@H](C(=O)O)c1ccc(O)cc1 |  | 10.4% [at 23.8 µM] (inactive) | 
71 | CCCCCCCCCCCCOCCO | inactive |  | 
72 | O=C(O)CNc1ccccc1 | inactive |  | 
73 | CC(C)Oc1ccccc1O | inactive |  | 
74 | NS(=O)(=O)c1ccc(Cl)c(S(N)(=O)=O)c1 | inactive |  | 
75 | COc1ccc(CCC(C)=O)cc1 | inactive |  | 
76 | CC(=O)c1ccc(O)cc1 | inactive |  | 
77 | CC(=O)N[C@H]1[C@H]([C@H](O)[C@H](O)CO)OC(C(=O)O)=C[C@@H]1N=C(N)N | inactive |  | 

Row | Compound | Potency | activity change, negative = inhibition | outcome
78 | CC(C)Cc1ccccc1 | inactive |  | 
79 | CC1(C)CCC[C@]2(C)[C@H]3CC(=O)O[C@]3(C)CC[C@@H]12 | inactive |  | 
80 | c1ccc2[nH]ccc2c1 | inactive |  | 
81 | O=c1[nH]c2ccccc2c(=O)n1CCCl | inactive |  | 
82 | CCC(C)(C)CC | inactive |  | 
83 | C=C(C)C(=O)OCC(C)O (configuration not stated) | inactive |  | 
84 | Nc1ccc(C(=O)Oc2ccccc2)c(O)c1 | inactive |  | 
85 | CC(C)CCCCCCOC(=O)C1CCCCC1C(=O)OCCCCCCC(C)C (configuration not stated) | inactive |  | 
86 | Cc1ccc2c(ccc3ccccc32)c1 | inactive |  | 
87 | FB(F)F | inactive |  | 
88 | O=C=NCc1cccc(CN=C=O)c1 |  | -0.0492% [at 23.8 µM] (inactive) | 
89 | C#C[C@]1(O)CC[C@H]2[C@@H]3CCC4=CC(=O)CC[C@@H]4[C@H]3CC[C@@]21CC | inactive |  | 
90 | CCOC(=O)/C=C\C(=O)OCC | inactive |  | 
91 | NC(N)=NC(N)=NCCc1ccccc1 | inactive |  | 
92 | Cc1occc1S | inactive |  | 
93 | C=C(C)C(=O)OCCCCCCCCCCCCCCCCCC |  | 2.72% [at 23.8 µM] (inactive) | 
94 | C=CCNc1nc(NCC=C)nc(N2CCN(C(c3ccc(F)cc3)c3ccc(F)cc3)CC2)n1 |  |  | inactive
95 | C=CC(=O)N1CCOCC1 | inactive |  | 
96 | O=[N+]([O-])c1ccc(/C=N\O)o1 | inactive |  | 
97 | C1CCSC1 | inactive |  | 
